Screening data: PubChem, The Scripps Research Institute Molecular Screening Center
Compounds with a hit are over-represented: about 3.4% of the library has one in this group of screens.
GPR151 ag = activates the human receptor GPR151; PathHunter beta-arrestin GPR151 cells, luminescence; activation, % at 11.2 µM; hit rate 1% among 650,000; in the data active = activation above about 4.9%
Target sequence (Q8TDV0 whole entry, looked up): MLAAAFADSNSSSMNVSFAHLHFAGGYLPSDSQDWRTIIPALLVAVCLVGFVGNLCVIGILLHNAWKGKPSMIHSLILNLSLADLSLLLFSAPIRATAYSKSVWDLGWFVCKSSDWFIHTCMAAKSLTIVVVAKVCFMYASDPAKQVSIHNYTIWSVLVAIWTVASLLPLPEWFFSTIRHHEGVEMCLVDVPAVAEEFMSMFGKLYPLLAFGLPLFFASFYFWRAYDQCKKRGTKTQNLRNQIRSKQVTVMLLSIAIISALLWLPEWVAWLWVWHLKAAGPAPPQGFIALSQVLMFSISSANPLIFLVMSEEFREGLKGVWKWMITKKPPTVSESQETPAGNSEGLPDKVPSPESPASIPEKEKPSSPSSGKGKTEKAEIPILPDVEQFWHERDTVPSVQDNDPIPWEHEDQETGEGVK
TEAD-YAP inh = TEAD-YAP interaction inhibition. HEK-TIYL cells, TEAD-Gal4/YAP UAS-luciferase luminescence. inhibition, % at 9.12 µM. hit rate 1.4% among 640,000. AID 1259422; in the data active = inhibition above about 32%
FBW7 act = human FBW7 E3 ligase activation, primary screen; hit rate 0.13% among 650,000; AlphaScreen FBW7–phospho-cyclin E peptide binding, activator screen; normalized activity (activation), % at 26.1 µM; Q969H0; in the data active = normalized activity above about 1.9%;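 also: purified mutant Fbw7 with reduced substrate affinity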
MITF primary = inhibitors of human MITF. AlphaScreen MITF homodimerization, bead proximity signal. AID 1259374. O75030. hit rate 0.91% among 650,000. inhibition, % at 2.6 µM; in the data active = inhibition above about 50%
GPR151 conf act = human GPR151 activation, confirmation screen; shares compounds with GPR151 ag; GPR151 PathHunter beta-arrestin cells, luminescence, 90 min; % of EA-reagent control over plate median; activation, % at 11.2 µM; 6,700 tested, under 10 active; AID 1508609;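 active = mean percent activation across replicates above the confirmation screen cutoff of 4.91%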
GPR119 ag = GPR119 activation, counter-screen for GPR151 activators; GPR119 PathHunter beta-arrestin cells, luminescence, 90 min; 0 = compound-well median, 100 = enzyme-acceptor control; hit rate 0.3% among 6,700; activation, % at 11.2 µM; shares compounds with GPR151 ag;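 active = mean percent activation in the counterscreen above 29.09%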;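 also: counterscreen on off-target GPR119 to flag nonselective hits from the GPR151 activator screen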
Each line names hits and unclear results; the compound was inactive in the other large screens (follow-up assays come after a bar, where shown).

COCC1CCCCN1C(=O)CC1(c2ccccc2)CC(=O)N(CCc2ccccn2)C1=O (stereo not drawn)	GPR151 ag 5.4 | GPR151 conf act inactive | GPR119 ag inactive
CC1(C)CN2C(=O)C(NC(=O)c3ccccc3)(C(F)(F)F)N=C2S1 (stereo not drawn)	none
Cc1ccc(S(=O)(=O)CCN2CCN(Cc3ccccc3)CC2)cc1	none
O=C(NCc1ccc2c(c1)OCO2)c1ccc(Br)s1	GPR151 ag 6.2 | GPR151 conf act inactive | GPR119 ag inactive
O=C(Nc1ccccc1)N1CC(=O)N(OCc2ccccc2)C1c1ccccc1 (stereo not drawn)	none
Cc1cc2nnc(SCC(=O)N3CCC(C)CC3)n2c(N)n1	GPR151 ag 4.9 | GPR151 conf act inactive | GPR119 ag inactive
CCCCCC(=O)Nc1ccc(S(=O)(=O)Nc2nccc(C)n2)cc1	GPR151 ag 5.5 | GPR151 conf act inactive | GPR119 ag inactive
CC(C)C(=O)OCCN1C(=O)c2cccc3c(N4CCOCC4)ccc(c23)C1=O	GPR151 ag 6.6 | GPR151 conf act inactive | GPR119 ag inactive
COCC(=O)N1CCN(CC(=O)c2ccco2)CC1	GPR151 ag 4.9 | GPR151 conf act inactive | GPR119 ag inactive
COC(=O)C1=C(C)NC(=O)C1(NC(=O)c1ccc(OC)c(OC)c1)C(F)(F)F (stereo not drawn)	GPR151 ag 12.5 | GPR151 conf act inactive | GPR119 ag inactive
CCc1ccc(NC(=O)CSc2nc3c(sc(=S)n3-c3ccc(CC)cc3)c(=O)n2-c2ccc(C)cc2)cc1	none
COc1ccc(CCNc2nc(NC3CCN(Cc4ccccc4)CC3)nc3cc(OC)c(OC)cc23)cc1	GPR151 ag 8.0 | GPR151 conf act inactive | GPR119 ag inactive
COc1ccc(CN2CCN(c3ccc([N+](=O)[O-])cc3)CC2)cc1O	GPR151 ag 6.7, TEAD-YAP inh 36 | GPR151 conf act inactive | GPR119 ag inactive
Cc1ccc(C2=NN(C(=O)CNCCO)C(c3ccco3)C2)cc1 (stereo not drawn)	none
O=C(Nc1ccc2c3c(cccc13)CC2)c1ccc(-c2ccc(Cl)cc2)o1	GPR151 ag 5.1 | GPR151 conf act inactive | GPR119 ag inactive
Cc1cnc(NC(=O)CN2CCC(O)(c3ccccn3)CC2)s1	none
COc1ccc(CCNc2nc(NC3CCC(O)CC3)nc3c2ncn3Cc2ccc(C(F)(F)F)cc2)cc1 (stereo not drawn)	GPR151 ag 5.9, TEAD-YAP inh 36.2 | GPR151 conf act inactive | GPR119 ag 36.6
COc1ccc2ccccc2c1/C=C1\C(=O)NC(=O)N(c2ccc([N+](=O)[O-])cc2)C1=O	GPR151 ag 6.7 | GPR151 conf act inactive | GPR119 ag inactive
Cc1ccc(C2C3C(=O)N(C)C(=O)C3ON2c2ccccc2)cc1 (stereo not drawn)	GPR151 ag 9.3 | GPR151 conf act inactive | GPR119 ag inactive
O=C(Nc1ccc(-c2cn3ccccc3n2)cc1)c1ccccc1	none
COC(=O)c1ccc(C)c(NS(=O)(=O)c2ccc(OC)c(OC)c2)c1	none
O=C(On1nnc2ccccc21)C1(c2c(F)cccc2Cl)CCCC1	none
COc1ccccc1OCCOCCn1cnc2ccccc2c1=O	GPR151 ag 14 | GPR151 conf act inactive | GPR119 ag inactive
Cc1cc(NC(=O)C2CCN(C(=O)c3c(F)cccc3F)CC2)no1	none
COc1cc(/C=C2\SC(=S)N(NC(=O)c3ccccc3)C2=O)ccc1O	none
Cc1csc(NC(=O)CSc2nnc(CSCc3ccc(F)cc3)n2C)n1	GPR151 ag 5.1 | GPR151 conf act inactive | GPR119 ag inactive
CC(C)(C)n1nc2c(c1NC(=O)c1c(F)cccc1F)CSC2	GPR151 ag 7.6 | GPR151 conf act inactive | GPR119 ag inactive
CN1CCC(=NNC(=O)c2ccccc2)CC1	none
COc1cc(C2Nc3ccccc3-c3cc(C)nn32)cc(OC)c1O (stereo not drawn)	none
CN1CCN(C(=O)c2ccc(-c3nc4ccc(C(=O)NCCOc5ccccc5)cc4s3)cc2)CC1	GPR151 ag 5.3 | GPR151 conf act inactive | GPR119 ag inactive
Cc1ccc2[nH]c(C(=O)NCC3CCC4(CCN(C(=O)CC(C)C)CC4)O3)cc2c1 (stereo not drawn)	none
COC(=O)C1=C(C)NC2=C(C(=O)CC(C)(C)C2)C1c1cccc(OC)c1 (stereo not drawn)	none
Cc1ccc(NC(=O)CCNc2c(N3CCCC3)c(=O)c2=O)cc1Cl	GPR151 ag 12 | GPR151 conf act inactive | GPR119 ag inactive
O=C(Nc1cccc(OC(=O)c2cc(S(=O)(=O)N3CCCCC3)ccc2Cl)c1)c1ccco1	none
O=C(O)CN(CCN(CC(=O)O)CC(=O)O)CC(=O)O	none
COc1ccc(/C=C2/SC(=S)N(NS(=O)(=O)c3ccccc3)C2=O)cc1	none
CC(CC(=O)N1CCN(c2ccc(F)cc2)CC1)c1ccccc1 (stereo not drawn)	GPR151 ag 11 | GPR151 conf act inactive | GPR119 ag inactive
COc1cc(-c2ccc(NC(=O)C3CCCO3)c(OC)c2)ccc1NC(=O)C1CCCO1 (stereo not drawn)	none
O=C(NCC1CCCO1)c1ccc(CNc2nc(=S)[nH]c3ccccc23)cc1 (stereo not drawn)	none
COc1cc(N2CCOCC2)ccc1/C=C1\C(=O)NC(=S)N(c2ccc(F)cc2)C1=O	GPR151 ag 5.2 | GPR151 conf act inactive | GPR119 ag inactive
CC(C)c1nnc(NC(=O)c2cc(Cl)ccc2Cl)s1	GPR151 ag 5.1 | GPR151 conf act inactive | GPR119 ag inactive
CC1CCN(S(=O)(=O)c2coc(C(N)=O)c2)CC1	GPR151 ag 10.0 | GPR151 conf act inactive | GPR119 ag inactive
COc1ccc(N2CC(O)=C(c3nc4ccccc4[nH]3)C2=N)c([N+](=O)[O-])c1	none
Cc1cc(-c2ccccc2)n(-c2cc(Nc3ccccc3)ncn2)n1	GPR151 ag 5.1 | GPR151 conf act inactive | GPR119 ag inactive
COc1ccc(CN2C[C@@H]3C[C@@H](c4cccc5nonc45)N4CCC[C@@]34C2=O)cc1	none
CCCCOc1ccc(OCC(=O)N/N=C/c2cccc(OC)c2)cc1	GPR151 ag 5.7 | GPR151 conf act inactive | GPR119 ag inactive
CCOc1ccc(CN2CCN(c3ccccn3)CC2)cc1	none
COC(=O)c1cc(OC)c(OC)cc1NC(=O)CCN1C(=O)c2ccccc2C1=O	GPR151 ag 5.9 | GPR151 conf act inactive | GPR119 ag inactive
NC(=O)/C(=C/c1cccc([N+](=O)[O-])c1)NC(=O)c1cccc(Br)c1	none
C=CCOC(=O)c1cc(-c2ccc(/C=N/Nc3nn[nH]n3)o2)ccc1Cl	GPR151 ag 5.0 | GPR151 conf act inactive | GPR119 ag inactive
CC(C)c1ccc(NC(=O)c2cc(S(=O)(=O)N3CCc4ccccc43)ccc2F)cc1	GPR151 ag 7.4 | GPR151 conf act inactive | GPR119 ag inactive
CCc1ccc(C(=O)Nc2ccc(I)cn2)cc1	none
O=C(NCc1nc(-c2ccncc2)n[nH]1)C(c1ccccc1)C1CCCCC1 (stereo not drawn)	GPR151 ag 7.1 | GPR151 conf act inactive | GPR119 ag inactive
Cc1ccc(C(=O)Nc2ccc(N(C)C)c3ccccc23)cc1	none
Nc1ccc(C(=O)Nc2ccc3nc(-c4ccccc4)[nH]c3c2)cc1	none
Cc1ccc(S(=O)(=O)NC2(C(F)(F)F)NC(=O)N(c3ccc(Cl)cc3)C2=O)cc1 (stereo not drawn)	none
